Consider six compounds from PubChem BioAssay (EPA / NIEHS).

Active and inactive are the calls of the source. Rule for the calls: active = hit-call score of the fitted dose curve at least 0.9, where 1 is the maximum; inactive = score below 0.9.

Assay [1] in a line: APR_HepG2_CellCycleArrest_24hr: Apredica 24-hour HepG2 Assay for Cell Cycle Arrest (AID 2282905).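 Note: cell cycle arrest scored as ratio of 2N to 4N nuclear DNA content.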 The note with it: imaging, actives raise or lower the signal. The essentials: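 Readout: Hoechst 33342 nuclear DNA content by high-content fluorescent imaging, six images/well, 20x. Human HepG2 liver cells, 24 hr compound exposure, 0.39–200 uM, final DMSO 0.5% v/v. Gain or loss fitted relative to DMSO baseline.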

Assay [2] in a line: APR_HepG2_NuclearSize_24hr: Apredica 24-hour HepG2 Assay for Nuclear Size (AID 2282907). The conditions noted are these: high-content imaging, actives raise or lower the signal. A digest of the protocol:
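Read-out: nuclear diameter from Hoechst 33342 (2 ug/mL) imaging of fixed HepG2 cells, 20x, six fields/well. Compounds ran at 0.39–200 uM for 24 hr, 0.5% DMSO final. Gain or loss was fitted bidirectionally relative to the DMSO baseline.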

Assay [3] is described as follows: APR_HepG2_CellLoss_24hr: Apredica 24-hour HepG2 Assay for Cell Loss (AID 2282908).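 For AC50: fit in both directions so a hit may be cell loss or gain.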 The note with it: high-content imaging. A digest of the protocol: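 Read-out: Hoechst 33342-stained nuclei counted by automated fluorescence imaging after formaldehyde fixation and Triton permeabilization. Ten concentrations, 0.39 to 200 uM, duplicate wells, 0.5% DMSO final. Gain or loss of signal fitted relative to DMSO baseline.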

The nature of assay [4]: APR_HepG2_MicrotubuleCSK_24hr: Apredica 24-hour HepG2 Assay for Microtubule CSK Stabilty (AID 2282909). The note with it: HepG2 microtubule cytoskeleton imaging, actives raise or lower the signal. The essentials:
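Read-out: alpha-tubulin immunofluorescence intensity by automated high-content imaging of fixed HepG2 cells after 24 h compound treatment. Ten concentrations, 0.39 to 200 uM, in duplicate; DMSO 0.5% v/v. Taxol positive control; DMSO-normalized bidirectional curve fitting.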

The nature of assay [5]: APR_HepG2_MitoticArrest_24hr: Apredica 24-hour HepG2 Assay for Mitotic Arrest (AID 2282910). The note with it: high-content imaging, actives raise or lower the signal. A digest of the protocol: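 HepG2, 24 hr dosing, 0.39–200 uM, 0.5% DMSO final. Formaldehyde-fixed, Triton-permeabilised, anti-phospho-histone H3 plus Hoechst. ArrayScan imaging at 20x; bidirectional fit vs DMSO baseline.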

Assay [6] is described as follows: APR_HepG2_MitoMembPot_24hr: Apredica 24-hour HepG2 Assay for Mitochondrial Membrane Potential (AID 2282911). The note with it: imaging, actives raise or lower the signal. A digest of the protocol: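 Mitochondrial dye uptake (MitoTracker Red CMXRos, 250 nM, 30 min pre-fixation) in HepG2 after 24 hr compound exposure, 0.39–200 uM; ArrayScan images at 20x, activity fitted in both directions relative to DMSO.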

The nature of assay [7]: APR_HepG2_MitoMass_24hr: Apredica 24-hour HepG2 Assay for Mitochondrial Mass (AID 2282912). The note with it: high-content imaging, actives raise or lower the signal. A digest of the protocol:
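HepG2, 24 hr dosing, 10 concentrations 0.39–200 uM in duplicate, DMSO 0.5% final. MitoTracker Red CMXRos 250 nM, 30 min pre-fix; 3.7% formaldehyde fix. Imaging-based fluorescence intensity; gain/loss fit vs DMSO baseline.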

Assay [8] is described as follows: APR_HepG2_p53Act_24hr: Apredica 24-hour HepG2 Assay for p53 Activation (AID 2282913).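 Note: p53 protein immunofluorescence averaged per cell in HepG2 with Hoechst nuclei.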 The conditions noted are these: high-content imaging, actives raise or lower the signal. A digest of the protocol: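 Following 24 hr dosing of HepG2 at 0.39–200 uM, the cells undergo formaldehyde fixation, Triton permeabilization and multiplexed antibody labeling that includes p53 (Cy5). Signal from the imaging is referenced to DMSO solvent controls.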

Assay [9] is described as follows: APR_HepG2_CellCycleArrest_72hr: Apredica 72-hour HepG2 Assay for Cell Cycle Arrest (AID 2282914). The note with it: high-content imaging, actives raise or lower the signal. A digest of the protocol: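 Using multiplexed high-content imaging, HepG2 nuclei stained with Hoechst 33342 (2 ug/mL) were analysed for DNA content after fixation and permeabilization. Treatment lasted 72 hr across 0.39–200 uM in duplicate with final DMSO 0.5% v/v; DMSO served as negative control.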

Assay [10] can be described thus: APR_HepG2_CellLoss_72hr: Apredica 72-hour HepG2 Assay for Cell Loss (AID 2282915). The note with it: high-content imaging. A digest of the protocol:
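HepG2 cells exposed 72 h to compound at 0.39–200 uM (10 concentrations, duplicate) in 0.5% DMSO. Fixed with 3.7% formaldehyde and Hoechst 33342-stained. Imaged at 20x; nuclear count gives cell number, fitted bidirectionally versus DMSO.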

Assay [11] can be described thus: APR_HepG2_P-H2AX_72hr: Apredica 72-hour HepG2 Assay for H2AX Phosphorylation (AID 2282916).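 Note: phospho-histone H2A.x immunostain intensity per cell marking DNA damage.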 The conditions noted are these: imaging, actives raise or lower the signal. The essentials: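 Readout: phospho-H2A.x immunofluorescence (FITC secondary) plus Hoechst nuclear stain, high-content imaging at 20x, six fields/well. HepG2, 72 hr compound exposure, 0.39–200 uM, final DMSO 0.5% v/v. Gain or loss fitted relative to DMSO baseline.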

Assay [12] is described as follows: APR_HepG2_MitoMembPot_72hr: Apredica 72-hour HepG2 Assay for Mitochondrial Membrane Potential (AID 2282917). The note with it: imaging, actives raise or lower the signal. A digest of the protocol: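 HepG2 cells dosed 72 hr with compound at 0.39–200 uM in duplicate, 0.5% v/v DMSO final. Mitochondria stained with 250 nM MitoTracker Red CMXRos for 30 min before formaldehyde fixation, imaged by high-content fluorescence; bidirectional fit versus DMSO.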

The nature of assay [13]: APR_HepG2_MitoticArrest_72hr: Apredica 72-hour HepG2 Assay for Mitotic Arrest (AID 2282918). The note with it: high-content imaging, actives raise or lower the signal. The essentials: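 Using high-content imaging of fixed HepG2 cells, phospho-histone H3 signal was measured following a 72 hr incubation with ten-point compound dilutions up to 200 uM. DMSO served as the negative control and baseline for bidirectional curve fitting.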

Assay [14] is described as follows: APR_HepG2_MicrotubuleCSK_72hr: Apredica 72-hour HepG2 Assay for Microtubule CSK Stabilty (AID 2282919). The conditions noted are these: HepG2 microtubule cytoskeleton, high-content imaging, actives raise or lower the signal. The essentials:
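HepG2, 72 hr cmpd exposure, 0.39–200 uM (10 pts, duplicate), 0.5% DMSO. 3.7% formaldehyde fix, 0.5% Triton perm, anti-alpha-tubulin/Cy5 plus Hoechst. HCS fluorescence intensity; bidirectional fit vs DMSO baseline; taxol as positive control.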

Assay [15] can be described thus: APR_HepG2_P-H2AX_24hr: Apredica 24-hour HepG2 Assay for H2AX Phosphorylation (AID 2282920). The conditions noted are these: high-content imaging, actives raise or lower the signal. A digest of the protocol: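 Human HepG2 liver cells, treated 24 hr with test chemicals (0.39–200 uM, final DMSO 0.5% v/v), are fixed and co-stained for phospho-H2A.x and c-Jun with Hoechst. Imaged intensity is fitted in both directions against DMSO controls.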

The nature of assay [16]: APR_HepG2_StressKinase_72hr: Apredica 72-hour HepG2 Assay for Stress Kinase (AID 2282921). The note with it: HepG2 stress kinase (phospho-c-Jun) imaging, actives raise or lower the signal. A digest of the protocol: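 Phospho-c-Jun immunofluorescence measured by high-content imaging at 20x, six fields per well; bidirectional curve fitting against DMSO as baseline. Dosing: 0.39–200 uM, 72 h, 0.5% DMSO final.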

The nature of assay [17]: APR_HepG2_StressKinase_24hr: Apredica 24-hour HepG2 Assay for Stress Kinase (AID 2282922). The conditions noted are these: HepG2 stress kinase (phospho-c-Jun) imaging, actives raise or lower the signal. A digest of the protocol:
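Read-out: phospho-c-Jun immunofluorescence (Cy3 secondary) quantified by high-content imaging at 20x, nuclei defined by Hoechst 33342. Human HepG2 liver cells dosed 24 hr, 0.39–200 uM, DMSO 0.5% v/v; gain or loss of signal fitted relative to DMSO.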

Assay [18] can be described thus: APR_HepG2_p53Act_72hr: Apredica 72-hour HepG2 Assay for p53 Activation (AID 2282923).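 Note: average cellular p53 protein immunofluorescence intensity in HepG2 cells.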 The conditions noted are these: high-content imaging, actives raise or lower the signal. The essentials:
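Readout: p53 immunofluorescence quantified by automated high-content imaging at 20x, six fields per well, nuclei located via Hoechst. Dosing ran 72 hr over ten concentrations from 0.39 to 200 uM; bidirectional curve fitting against DMSO baseline.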

Assay [19] is described as follows: APR_HepG2_MitoMass_72hr: Apredica 72-hour HepG2 Assay for Mitochondrial Mass (AID 2282924).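 Note: MitoTracker Red CMXRos stain intensity per cell imaged as mitochondrial mass.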 The note with it: high-content imaging, actives raise or lower the signal. A digest of the protocol:
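Read-out: MitoTracker Red fluorescence intensity from automated imaging (20x, six fields per well) in human HepG2 liver cells. Dosing ran 72 hr, 0.39–200 uM, 0.5% DMSO; bidirectional curve fitting versus DMSO baseline.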

A short description of assay [20]: APR_HepG2_NuclearSize_72hr: Apredica 72-hour HepG2 Assay for Nuclear Size (AID 2282925). The note with it: high-content imaging, actives raise or lower the signal. A digest of the protocol: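 Read-out: nuclear diameter from Hoechst 33342 images (ArrayScan, 20x, six fields/well), via cell-cycle image analysis. HepG2 were dosed 0.39–200 uM for 72 hr in 0.5% DMSO. Bidirectional fit relative to DMSO.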

One may read the AC50 as the concentration giving half of the maximal activity seen. Regarding `NC(=O)c1nc(-c2cccc(-c3cc(F)ccc3OCC(F)(F)C(F)(F)F)c2)n[nH]1`, the result in assay [1], in [2], in assay [4], in assay [6], in [8] and in assay [12] was inactive. In addition, the compound was classed as inactive in assay [13], in assay [14], in assay [15], in assay [17], in assay [18] and in assay [19]. Also, the AC50 in assay [3] was 127 µM (active); in assay [5], 101 µM (active); in assay [7], 160 µM (active); in assay [9] it was 104 µM (active); in [10] it was 91.9 µM (active); in assay [11], 111 µM (active). The AC50 in assay [16] is 93.4 µM (active); in assay [20], 100 µM (active).
Consider `CCCCCCCCCCCC[N+](C)(C)C`, for which the AC50 in assay [1] was 59 µM (active); in [3] it was 75.6 µM (active); in assay [5], 50.2 µM (active); in [7] it was 180 µM (active); in assay [8], 49.5 µM (active); in assay [10], 41.7 µM (active). Also, the AC50 in [11] was 75.4 µM (active); in [13], 13.2 µM (active); in assay [15] it was 50.4 µM (active); in [16] it was 100 µM (active); in [18], 20.5 µM (active). For the same compound, the call in [2], in [4], in assay [6], in [9], in assay [12] and in [14] was inactive. Moreover, the outcome in assay [17], in assay [19] and in assay [20] was inactive.
Consider `O=C(O)Cn1c(=O)n(Cc2ccc(Br)cc2F)c(=O)c2ccc(Cl)cc21`, for which the outcome in [1], in [2], in assay [3], in [4], in assay [5] and in [6] was inactive. For the same compound, the compound was called inactive in assay [7], in assay [8], in [9], in assay [10], in assay [11] and in [13]. Also, the compound was called inactive in [14], in assay [15], in [16], in assay [17], in assay [18] and in assay [19]. The result in assay [20] was inactive.
For `CC/C(=C(/CC)c1ccc(O)cc1)c1ccc(O)cc1`, the AC50 was 20.9 µM (active) in assay [1]; 90.9 µM (active) in assay [3]; 50 µM (active) in assay [5]; 46 µM (active) in [7]; 33.8 µM (active) in [8]; 31.3 µM (active) in assay [9]. The AC50 in assay [10] was 79.5 µM (active); in [11], 68 µM (active); in assay [12], 71.6 µM (active); in [13] it was 91.2 µM (active); in assay [15], 33.1 µM (active); in assay [16], 28.7 µM (active). In addition, the AC50 in assay [18] was 74.1 µM (active). The compound was classed as inactive in assay [2], in assay [4], in assay [6], in assay [14], in assay [17] and in assay [19]. In addition, the result in assay [20] was inactive.
With `Cc1c2ccccc2c(C)c2c1ccc1ccccc12`, the AC50 in assay [1] is 44.6 µM (active); in assay [2], 77.3 µM (active); in assay [3] it was 56.1 µM (active); in assay [4], 74.5 µM (active); in assay [5], 49.3 µM (active); in assay [6], 95.7 µM (active). The AC50 in [8] was 0.069 µM (active); in [9], 6.16 µM (active); in [10], 40.3 µM (active); in assay [11], 21.5 µM (active); in assay [13] it was 35.8 µM (active); in assay [14] it was 74 µM (active). In addition, the AC50 in assay [15] was 19.8 µM (active); in assay [16], 6.17 µM (active); in assay [18] it was 0.355 µM (active); in [20], 54.7 µM (active). Moreover, the result in assay [7], in assay [12], in assay [17] and in [19] was inactive.
As for `CCO[Si](CCCNC(N)=O)(OCC)OCC`, the result in [1], in assay [2], in [3], in [4], in assay [5] and in [6] was inactive. The compound was called inactive in assay [7], in assay [8], in assay [9], in assay [10], in assay [11] and in assay [13]. Further, the result in assay [14], in assay [15], in assay [16], in assay [17], in assay [18] and in assay [19] was inactive. Moreover, the compound was called inactive in assay [20].
